Measured values from ChEMBL document CHEMBL1157539, “Thousands of chemical starting points for antimalarial lead identification” (Nature, 2010).

How the values were obtained:
Assay type in all cases: functional
[1] = system: Plasmodium falciparum; test: GSK_TCMDC: Inhibition of Plasmodium falciparum 3D7 in whole red blood cells, using parasite LDH activity as an index of growth. Test compounds present at 2uM
[2] = system: Plasmodium falciparum; test: GSK_TCMDC: Inhibition of Plasmodium falciparum Dd2 in whole red blood cells, using parasite LDH activity as an index of growth. Test compounds present at 2uM
[3] = system: HepG2; test: GSK_TCMDC: Percent inhibition of human HepG2 cell line. Test compounds present at 10uM.

COc1ccc(CN(C2CC2)C(C)C(=O)c2[nH]c(C)c(C(C)=O)c2C)cc1 (stereo not drawn)
Inhibition [1]: 98% | Inhibition [2]: 64% | Inhibition [3]: 40%

CC[C@H]1CN2CC[C@@H]1C[C@H]2[C@H](O)c1cc(-c2cc(Cl)cc(Cl)c2)nc2ccc(OC)cc12
Inhibition [1]: 99% | Inhibition [2]: 97% | Inhibition [3]: 0%

CCN1CCC(N2CCC(n3c(C)nc4cc(C(F)(F)F)ccc43)CC2)CC1
Inhibition [1]: 93% | Inhibition [2]: 16% | Inhibition [3]: 6%

Cc1ccc(C(=O)Nc2ccnc(N(C)C3CCN(Cc4cccc(O)c4)CC3)c2)cn1.O=C(O)C(F)(F)F
Inhibition [1]: 90% | Inhibition [2]: 1% | Inhibition [3]: 0%

COCCNCc1cccc(-c2ccc(CN(C(=O)Nc3ccccc3)C3CCN(Cc4ccccc4)CC3)cc2)c1.O=C(O)C(F)(F)F
Inhibition [1]: 100% | Inhibition [2]: 45% | Inhibition [3]: 25%

CC(C)N(C)C(=O)n1cnc(S(=O)(=O)C2CC3CCC2C3)n1.Cl (stereo not drawn)
Inhibition [1]: 97% | Inhibition [2]: 96% | Inhibition [3]: 26%

COC(=O)/C=C/C(=O)N[C@@H]1CC[C@@]2(O)[C@H]3Cc4ccc(O)c5c4[C@@]2(CCN3CC2CC2)[C@H]1O5.Cl
Inhibition [1]: 95% | Inhibition [2]: 66% | Inhibition [3]: 9%

CN1CCN(c2ccc3[nH]c(-c4ccc5[nH]c(-c6ccc(O)cc6)nc5c4)nc3c2)CC1.Cl.O
Inhibition [1]: 99% | Inhibition [2]: 100% | Inhibition [3]: 0%

Cc1cccc(C(=O)Nc2ccnc(N(C)C3CCN(CC(C)C)CC3)c2)c1.O=C(O)C(F)(F)F
Inhibition [1]: 95% | Inhibition [2]: 6% | Inhibition [3]: 10%

CC(C)CNCc1cccc(-c2ccc(CN(C(=O)Nc3ccccc3)C3CCN(Cc4ccccc4)CC3)cc2)c1.O=C(O)C(F)(F)F
Inhibition [1]: 100% | Inhibition [2]: 61% | Inhibition [3]: 41%

COc1ccc(CC(C)NCC(O)c2cccc(Cl)c2F)cc1 (stereo not drawn)
Inhibition [1]: 88% | Inhibition [2]: 59% | Inhibition [3]: 3%

O=S(=O)(NC1CCC(CN2CCC(c3c[nH]c4ccccc34)CC2)CC1)c1ccc(Cl)c(Cl)c1 (stereo not drawn)
Inhibition [1]: 97% | Inhibition [2]: 32% | Inhibition [3]: 36%

COC(=O)c1ccc(CC(C)NCC(O)c2ccc(Cl)c(Cl)c2)cc1 (stereo not drawn)
Inhibition [1]: 87% | Inhibition [2]: 33% | Inhibition [3]: 0%

O=C(O)C(F)(F)F.O=C(c1cccs1)N(Cc1cccc(-c2ccc(CNC3CCCC3)cc2)c1)C1CCN(Cc2ccccc2)CC1
Inhibition [1]: 90% | Inhibition [2]: 74% | Inhibition [3]: 20%

CN(c1ccc(NC(=O)CCOc2ccccc2)cc1)C1CCN(Cc2cccc(O)c2)CC1.O=C(O)C(F)(F)F
Inhibition [1]: 89% | Inhibition [2]: 0% | Inhibition [3]: 18%

CNCCCCCCOc1ccc(CC(C)NCC(O)c2cccc(C(F)(F)F)c2)cc1.Cl (stereo not drawn)
Inhibition [1]: 100% | Inhibition [2]: 79% | Inhibition [3]: 99%

CCCCCc1cc(O)c2c(c1)OC(C)(C)CC2C1=CCN(Cc2cccnc2)CC1.Cl.O (stereo not drawn)
Inhibition [1]: 97% | Inhibition [2]: 97% | Inhibition [3]: 15%

O=C(/C=C/c1ccc(Cl)c(Cl)c1)N(Cc1ccccc1)C1CCC(CN2CCC(c3c[nH]c4ccccc34)CC2)CC1 (stereo not drawn)
Inhibition [1]: 100% | Inhibition [2]: 59% | Inhibition [3]: 37%

CC(Cc1ccc(NC(=O)[C@@H](C)NCCc2cccc(Cl)c2)cc1)NCCc1cccc(Cl)c1.Cl (stereo partly drawn)
Inhibition [1]: 99% | Inhibition [2]: 54% | Inhibition [3]: 99%

CC[C@H]1CN2CC[C@H]1C[C@@H]2[C@@H](O)c1cc(Cl)nc2ccc(OC)cc12
Inhibition [1]: 98% | Inhibition [2]: 82% | Inhibition [3]: 0%

CC[C@H]1CN2CC[C@H]1C[C@H]2[C@H](O)c1cc(/C=C/c2ccc(F)cc2)nc2ccc(OC)cc12.Cl
Inhibition [1]: 99% | Inhibition [2]: 99% | Inhibition [3]: 55%

O=C(NC1CCC(CN2CCC(c3c[nH]c4ccccc34)CC2)CC1)c1cc2ccccc2o1 (stereo not drawn)
Inhibition [1]: 94% | Inhibition [2]: 14% | Inhibition [3]: 34%

Cl.OC(CNC1CCCCCC1)c1ccc(Cl)c(Cl)c1 (stereo not drawn)
Inhibition [1]: 99% | Inhibition [2]: 98% | Inhibition [3]: 0%

CC1=CC(=O)[C@@H](O)[C@]2(C)[C@H]3[C@@]4(O)OC[C@@]35[C@@H](C[C@@H]12)OC(=O)C[C@H]5[C@@H](C)[C@H]4O [CHAPARRINONE]
Inhibition [1]: 99% | Inhibition [2]: 98% | Inhibition [3]: 38%

CC(Cc1ccc(Sc2ccccc2)cc1)NCC(O)c1cccc(C(F)(F)F)c1 (stereo not drawn)
Inhibition [1]: 99% | Inhibition [2]: 53% | Inhibition [3]: 0%

COC(=O)c1ccc(CC(C)NCC(O)c2cccc(I)c2)cc1 (stereo not drawn)
Inhibition [1]: 87% | Inhibition [2]: 54% | Inhibition [3]: 15%
